ELG1 genotoxic = induces genotoxicity in HEK293T cells with luciferase-tagged ELG1; AID 504466; 330,000 compounds, 1.3% hits; HEK293T ELG1-luciferase reporter, luminescence, 16 h; Potency, µM (titrated, usually from 46 µM), for inactives: at the top dose activity change, positive = activation, hits mostly activators; also: % of control where 0% means no effect; nearly all actives have a fitted effect of over 60% in size
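ELG1-luciferase HEK293T cells, 2,000/well; compound pinned in; 16 hr, 37 °C, 5% CO2; ONE-Glo, 30 min RT; luminescence on CCD imager.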
FLuc modulator = firefly luciferase modulation, counter-screen for miR-21 project. P08659. purified FLuc, Km substrates, luminescence inhibition. Potency, µM (titrated, usually from 57.5 µM), inactives show at the top dose activity change, negative = inhibition, most hits filed as inhibitors. 360,000 compounds, 6.9% hits;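 also: plate controls were vehicle for no effect and reference inhibitor for full effect; nearly all actives have a fitted effect of over 55% in size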
Target sequence (P08659 whole entry, looked up): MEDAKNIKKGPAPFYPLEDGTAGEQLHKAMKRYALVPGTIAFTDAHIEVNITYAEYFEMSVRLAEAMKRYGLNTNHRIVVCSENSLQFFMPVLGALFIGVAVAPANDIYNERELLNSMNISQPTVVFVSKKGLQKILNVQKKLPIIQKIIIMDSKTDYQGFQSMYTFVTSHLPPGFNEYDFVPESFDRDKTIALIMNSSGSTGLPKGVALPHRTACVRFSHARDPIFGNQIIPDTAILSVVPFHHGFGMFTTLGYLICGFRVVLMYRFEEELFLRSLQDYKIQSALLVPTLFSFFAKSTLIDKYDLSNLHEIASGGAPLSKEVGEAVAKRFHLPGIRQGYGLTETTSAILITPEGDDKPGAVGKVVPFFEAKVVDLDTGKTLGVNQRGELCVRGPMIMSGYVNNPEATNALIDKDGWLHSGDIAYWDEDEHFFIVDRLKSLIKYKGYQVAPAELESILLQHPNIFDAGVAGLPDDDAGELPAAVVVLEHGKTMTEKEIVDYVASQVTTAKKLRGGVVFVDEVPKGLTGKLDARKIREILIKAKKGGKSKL
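Purified P. pyralis luciferase (10nM final) with 10uM D-luciferin and 10uM ATP (Km levels) in 50mM Tris acetate pH 7.5, 10mM Mg acetate, 0.01% Tween-20, 0.05% BSA; qHTS 6-point titration, ~60 µM downward; luminescence read.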
SMN2 splice enh = enhancers of SMN2 splice variant expression | HEK293 SMN2-luciferase splicing reporter, luminescence, 30-36 h | 210,000 compounds, 2.8% hits | AID 1458 | Potency, µM (highest dose often 46.1 µM), without a hit: at the highest dose activity change, positive = activation, most hits filed as activators; also: % of control where 0% means no effect; nearly all actives have a fitted effect of over 55% in size
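HEK293 cells carry an SMN2 minigene-luciferase reporter in which exon 7 inclusion puts luciferase in frame. Cells were seeded at 2000 cells/well, attached for 10-12 hours, then exposed to compounds for 30-36 hours at 37C before ONE-Glo luminescence.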
NPC1 prom act = activators of NPC1 promoter; Huh7 NPC1 promoter luciferase reporter, 24 h; Potency, µM (titrated, usually from 9.22 µM), for inactives: top-dose activation, usual class: activators; 320,000 compounds, 2.4% hits; AID 485313; also: % of control where 0% means no effect; nearly all actives have a fitted effect of over 60% in size
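Huh7 reporter cells (NPC1 promoter driving luciferase) are dosed with compound for 24 h at 37 °C, 5% CO2; luciferase detection reagent is then added and luminescence measured after 10 min at ambient temperature.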
Rab9 promoter act = activators of Rab9 promoter; 320,000 compounds, 2.8% hits; Huh7 Rab9 promoter-luciferase reporter, luminescence, 24 h; Potency, µM (top dose mostly 9.22 µM), inactives show at the highest dose activation, negative = inhibition, hits mostly activators; also: % of control where 0% means no effect; nearly all actives have a fitted effect of over 60% in size
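Luminescence from Amplite-detected luciferase (10 minutes, ambient) reports Rab9 promoter activation. Before that, stable Rab9-luciferase Huh7 cells (1500/well, reduced-serum OP-MEM I plus 10% FBS) were exposed to compound for 24 hours at 37C.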
Numbers without * were called inactive; ? = inconclusive; . = no result shown; [ ] = another dose, or the depositor's remark. Compounds with a hit are over-represented: about 7.5% of the library has one in this group of screens. Calls follow the shape of the dose curve; as a rule, active = well fitted curve in the direction sought with a large enough effect; inconclusive = small, poorly fitted or top-dose-only effect, or another doubt; inactive = no such curve, though single readings can be large; an effect the other way counts as inactive or inconclusive. Potency is read from the fitted curve at half-maximal effect.

SMILES	ELG1 genotoxic	FLuc modulator	SMN2 splice enh	NPC1 prom act	Rab9 promoter act
COc1ccc2c(Cl)c(C(=O)NCC3CCCO3)sc2c1Cl (stereo not given)	2%	-9%	.	4%	22%
COC(=O)c1ccc(CSc2ncnc3c2nnn3-c2ccc(F)cc2)o1	3%	8.5µM*	-10%	3%	-9%
COc1ccc(/C=N/NC(=O)c2cccc(COCC(F)(F)C(F)F)c2)cc1	0%	5.4µM*	11%	-1%	3%
COC(=O)C1=C(O)/C(=C\c2ccc(CNC(=O)C(=O)Nc3ccc(C)cc3)o2)N=C1C	8%	6.7µM*	-20%	1%	0%
CN(C(=O)CSc1nnc(NC2CCCCC2)s1)C1CCS(=O)(=O)C1 (stereo not given)	3%	2%	23%	0%	3%
CCOc1ccc(-c2nc3cc(NC(=O)COc4cccc(C)c4)ccc3o2)cc1	.	-13%	-5%	.	.
CCOc1ccc2nc(NC(=O)CN3CCOCC3)sc2c1	?	-18%	29%	7%	7%
Cc1ccc2occ(CC(=O)Nc3c(C)cccc3C)c2c1	.	-7%	-10%	.	.
CCOc1cccc(C(=O)N2CCC(c3nc4ccccc4s3)CC2)c1	.	-1%	.	.	.
COCC(C)n1c(C)cc(C(=O)COC(=O)c2n[nH]c3ccccc23)c1C (stereo not given)	?	3µM*	-9%	1µM*	0.63µM*
S=C(Nc1ccccc1)Nc1ccc2cn[nH]c2c1	-8%	?	.	21%	?
NC1=NC(=Nc2ccc(S(N)(=O)=O)cc2)c2ccccc21	6%	-4%	.	-6%	-7%
O=C(COc1ccc(C(=O)NCCc2ccccc2)cc1)Nc1ccccc1	10%	2%	11%	0%	-2%
CC1(C(=O)Nc2nc3ccccc3s2)CC1(Br)Br (stereo not given)	?	21µM*	.	?	?
O=C(OCCc1cc2ccccc2c(=O)o1)c1ccco1	3%	5.4µM*	.	1%	-4%
O=C1/C(=C/c2cccc(F)c2)Oc2cc(O)ccc21	1%	11µM*	.	19%	5%
O=C(COC(=O)c1ccc(-n2cnnn2)cc1)c1ccc(Br)cc1	6%	-1%	.	27%	?
CCc1nnc(NC(=O)CSc2ccc(-c3ccccc3OC)nn2)s1	8%	?	-3%	-7%	-4%
C=CCn1c(NCc2ccc(N(C)C)cc2)nc2ccccc21	5%	24µM*	30%	18%	13%
O=C(Nc1nnc(C2CC2)s1)c1ccc(S(=O)(=O)c2ccccc2)cc1	0%	2%	-14%	1%	-3%
C(=C\c1ccccc1)/C=N/Nc1nc2ccccc2s1	?	2.4µM*	14µM*	1.6µM*	1.3µM*
O=C(NCc1ccccc1)c1cc2ccccc2oc1=O	?	15µM*	.	19%	-2%
COc1cc(/C=C/C(=O)N(Cc2ccccc2)c2ccccn2)cc(OC)c1OC	-2%	4%	43%	1%	7%
NNC(=O)c1cccc(COc2ccc3c(c2)CCC3)c1	?	2.4µM*	0.4µM*	0.22µM*	0.32µM*
O=c1nc(Nc2cccc(Cl)c2)oc2cc(Cl)oc(=O)c12	6%	13µM*	.	18%	-2%
SMILES	ELG1 genotoxic	FLuc modulator	SMN2 splice enh	NPC1 prom act	Rab9 promoter act
O=C(CCc1nnc(Cc2c[nH]c3ccccc23)o1)NC1CCCC1	0%	4%	.	-8%	-3%
CCS(=O)(=O)Nc1cccc(-c2nc3cccnc3s2)c1	4%	19µM*	.	?	?
COc1cccc(/C=N/NC(=O)c2cnccn2)c1	14%	12µM*	17%	16%	11%
Cc1cccc(C)c1OCc1nnc(SCC(=O)Nc2nccs2)n1-c1ccccc1	.	0%	-7%	.	.
Cc1ccc(CSc2nc3cccnc3n2Cc2ccc(C(=O)NCCc3cccs3)cc2)cc1	.	0.43µM*	.	.	.
COc1ccc2[nH]c3c(NCCCOC(C)C)ncnc3c2c1	?	6µM*	.	1.8µM*	0.79µM*
Cc1ccc2nc(-c3ccc(NC(=O)COc4ccc(Br)cc4Br)cc3)sc2c1	.	2.1µM*	2.8µM*	.	.
COc1ccc2c(c1)-c1nc(/N=C/c3cccc(OC)c3O)sc1CC2	-2%	?	2%[1.84 µM]	-1%	2%
CCOC(=O)n1c(=O)n(Cc2ccc(Cl)cc2Cl)c2ccccc21	23%	?	-33%	1%	-5%
Cc1cc(C(=O)COC(=O)CNC(=O)c2ccccc2)c(C)n1CC1CCCO1 (stereo not given)	8%	19µM*	-6%	-4%	-12%
COc1cccc(-c2cncnc2-n2ccnc2)c1	.	.	18%	.	.
Cc1ccc(-c2csc(N/N=C/C=C/c3ccccc3)n2)cc1	0%	-13%	1%	-3%	0%
COc1ccc(-c2csc(Nc3cc(C)ccn3)n2)cc1OC	5%	11µM*	.	?	?
CCN(c1ncnc2c1cnn2-c1cccc(Cl)c1)C1CCCCC1	.	3.8µM*	.	.	.
C/C(=N\NC(=O)c1ccoc1C)c1cccnc1	11%	?	21%	13%	3%
COc1cccc(NC(=O)CCNS(=O)(=O)c2ccc(Br)s2)c1	-9%	-1%	-3%	4%	-1%
CNc1cc([N+](=O)[O-])ccc1N/C=C/C(=O)c1cccs1	-3%	-1%	-27%	-3%	3%
Cn1cc([N+](=O)[O-])c(C(=O)Nc2ccc(-c3nc4ccccc4[nH]3)cc2)n1	?	2.7µM*	8.9µM*	?	?
CN(C)c1ccc(/C=C/c2nc3ccccc3c(=O)n2CCO)cc1	-2%	-15%	.	15%	9%
Cc1cc(C(=O)NC2CCCc3c2cnn3-c2ccc(C)c(C)c2)n(C)n1 (stereo not given)	-3%	-2%	.	-31%	-43%
Cc1cc(Cl)ccc1OCC(=O)Nc1cccc(S(=O)(=O)N2CCCC2)c1	-5%	9.5µM*	.	-4%	-3%
CCOC(=O)/C(N=Nc1ccc2c(c1)OCO2)=C(\C)O	?	13µM*	11µM*	4µM*	2.5µM*
Cc1cc(-c2csc(NC(=O)c3cc4ccccc4o3)n2)c(C)n1C	6%	9.5µM*	2%	13%	23%
CCOC(=O)C(C)Sc1ncnc2c1nnn2-c1ccc(F)cc1 (stereo not given)	17%	12µM*	17%	?	?
COc1ccc(C(=O)CC(=O)c2ccccc2O)cc1OC	?	?	?	11%	-4%[1.84 µM]
O=C(Nc1nc2c(Cl)cccc2s1)c1ccc(Br)o1	14%	?	.	19%	17%
CC(C)(C)NS(=O)(=O)c1ccc(OCC(=O)NCC2CCCO2)cc1 (stereo not given)	2%	1%	.	-3%	-7%
COC(=O)c1ccc(COc2ccc(Cl)cc2)o1	8%	?	.	16%	20%
Nn1c(Cc2ccccc2)nc2sc3c(c2c1=O)CCC3	-7%	0%	.	-3%	1%
CN1CC(O)C2=CC(=O)C(=O)C=C21 (stereo not given)	.	.	-6%	.	.

High-throughput results (PubChem BioAssay)
